The values that follow come from PubChem BioAssay (NCI).

This is part of a sample that, as a whole, favours compounds with a hit. Of some 83,000 tested, about 20% had one in any assay.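 How to read the values: 0–100, growth inhibition (40 = 60% inhibited); 0, no net growth; -100 to 0, cell death (-40 = 40% of starting cells died; -100 = all dead).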 A number with no mark means an inactive call. Active and inactive are the calls of the source. How the source made its calls: active means growth percent below 10; inactive means the rest.

Among the test systems are SR leukemia; RPMI-8226 leukemia; OVCAR-8 ovarian; OVCAR-5 ovarian; OVCAR-4 ovarian; SK-OV-3 ovarian; IGROV1 ovarian; OVCAR-3 ovarian; HS 578T breast; NCI/ADR-RES ovarian.
What all share (assay): NCI-60 one-dose screen, 48 h (100 = growth as untreated, 0 = no growth, -100 = all killed)
What all share (settings): 10 µM

Turning to `Nc1cc(-c2ccncc2)c[nH]c1=O`, the growth with SR leukemia is 74.3%; with RPMI-8226 leukemia, 109%; with OVCAR-8 ovarian, 100%; in the assay on OVCAR-5 ovarian it was 98.8%; with OVCAR-4 ovarian, 106%; with SK-OV-3 ovarian it was 120%. Moreover, the growth in the assay with IGROV1 ovarian is 108%; in the assay on OVCAR-3 ovarian, 107%; in the assay on HS 578T breast it was 110%; with NCI/ADR-RES ovarian it was 104%.
For `COc1cc2cc(Oc3ccc(NC(=O)Nc4cccc(C(F)(F)F)c4)cc3)c(C)nc2cc1OC`, the growth is -6.62% (active) in the assay on SR leukemia; -5.94% (active) in the assay with RPMI-8226 leukemia; 8.32% (active) in the assay with OVCAR-8 ovarian; 27.8% in the assay on OVCAR-5 ovarian; 31.7% with OVCAR-4 ovarian; 3.35% (active) in the assay on SK-OV-3 ovarian. The growth is 8.77% (active) in the assay on IGROV1 ovarian, -0.54% (active) in the assay with OVCAR-3 ovarian, 22.5% in the assay with HS 578T breast and 6.98% (active) in the assay on NCI/ADR-RES ovarian.
Take `CCN(CC)CCOc1cccc2c1C(=O)c1ccccc1C2=O`: the growth was 88.4% with SR leukemia; 86% in the assay with RPMI-8226 leukemia; 85.7% in the assay on OVCAR-8 ovarian; 102% in the assay with OVCAR-5 ovarian; 86.7% in the assay on OVCAR-4 ovarian; 82.2% with SK-OV-3 ovarian. The growth is 102% in the assay on IGROV1 ovarian, 102% in the assay on OVCAR-3 ovarian, 90% with HS 578T breast and 92.5% in the assay with NCI/ADR-RES ovarian.
Regarding `O=C1/C=C/[C@@H](O)[C@@H]2C[C@@H](O)C[C@H]2/C=C/CCC[C@@H](C(F)(F)F)O1`, the growth was 102% in the assay with SR leukemia; 97.7% in the assay on RPMI-8226 leukemia; 83.2% in the assay on OVCAR-8 ovarian; 107% in the assay on OVCAR-5 ovarian; 75.3% in the assay on OVCAR-4 ovarian; 96% in the assay on SK-OV-3 ovarian. In addition, the growth in the assay on IGROV1 ovarian was 105%; in the assay on OVCAR-3 ovarian it was 69.8%; with HS 578T breast, 74.2%; in the assay with NCI/ADR-RES ovarian it was 92.5%.
Take `NC(N)=N/N=C(\c1ccccc1)C(O)c1ccccc1` (centres undefined): the growth was 95.9% in the assay on SR leukemia; 94.5% in the assay on RPMI-8226 leukemia; 105% in the assay with OVCAR-8 ovarian; 112% in the assay on OVCAR-5 ovarian; 105% in the assay with OVCAR-4 ovarian; 94.2% in the assay on SK-OV-3 ovarian. The values for the growth with IGROV1 ovarian, in the assay on OVCAR-3 ovarian and in the assay with NCI/ADR-RES ovarian were 100%, 111% and 111%, respectively.
Consider `C=C(C)[C@@H]1CC[C@]2(COCCC#N)CC[C@]3(C)[C@H](CC[C@@H]4[C@@]5(C)Cc6c([nH]c7ccccc67)C(C)(C)[C@@H]5CC[C@]43C)[C@@H]12`, for which the growth with SR leukemia was 94.7%; in the assay with RPMI-8226 leukemia, 86.1%; in the assay on OVCAR-8 ovarian it was 107%; in the assay on OVCAR-5 ovarian it was 89.3%; in the assay on OVCAR-4 ovarian, 88.5%; in the assay with SK-OV-3 ovarian, 100%. Moreover, the growth in the assay with IGROV1 ovarian was 105%; in the assay with OVCAR-3 ovarian, 93.9%; with HS 578T breast, 90.6%; in the assay on NCI/ADR-RES ovarian, 98.1%.
As for `Cn1cnc([N+](=O)[O-])c1/C=C1\Oc2ccc(Br)cc2C1=O`, the growth with SR leukemia is 33.9%; in the assay on RPMI-8226 leukemia, 4.16% (active); in the assay on OVCAR-8 ovarian, 77.8%; in the assay on OVCAR-5 ovarian, 105%; in the assay with OVCAR-4 ovarian it was 103%; in the assay on SK-OV-3 ovarian, 89.9%. In addition, the growth with IGROV1 ovarian is 87.1%; in the assay with OVCAR-3 ovarian, 99.7%; in the assay on HS 578T breast, 103%; in the assay on NCI/ADR-RES ovarian, 101%.
Consider `COc1ccc(NC(=O)C2CC3C=CC2C3)c([N+](=O)[O-])c1` (centres undefined), for which the growth in the assay with SR leukemia is 85.4%; in the assay with RPMI-8226 leukemia, 104%; in the assay with OVCAR-8 ovarian, 101%; in the assay with OVCAR-5 ovarian it was 96.5%; in the assay on OVCAR-4 ovarian it was 92.7%; in the assay on SK-OV-3 ovarian it was 102%. Further, the growth in the assay on IGROV1 ovarian was 108%; in the assay with OVCAR-3 ovarian it was 99.4%; in the assay on HS 578T breast it was 95.4%; in the assay on NCI/ADR-RES ovarian it was 97.6%.
For `COc1ccc(C(=O)N2C=Cc3ccccc3C2C#N)cc1` (centres undefined), the growth with SR leukemia was 88.8%; in the assay with RPMI-8226 leukemia it was 94.9%; in the assay with OVCAR-8 ovarian, 100%; with OVCAR-5 ovarian it was 102%; in the assay on OVCAR-4 ovarian it was 102%; with SK-OV-3 ovarian, 97.5%. Besides, the growth in the assay on IGROV1 ovarian is 114%; with OVCAR-3 ovarian, 105%; in the assay on HS 578T breast, 96.9%; with NCI/ADR-RES ovarian, 95.6%.
For `COc1ccc(Nc2cnc3cc(NS(=O)(=O)c4ccc(C)cc4)ccc3n2)cc1`, the growth in the assay with SR leukemia is 30%; in the assay on RPMI-8226 leukemia, 106%; in the assay with OVCAR-8 ovarian it was 82.1%; in the assay on OVCAR-5 ovarian, 95.9%; in the assay on OVCAR-4 ovarian, 86.5%; in the assay with SK-OV-3 ovarian, 88%. Further, the growth in the assay on IGROV1 ovarian is 65.5%; with OVCAR-3 ovarian, 79.8%; in the assay on HS 578T breast, 82.7%; in the assay with NCI/ADR-RES ovarian it was 73.1%.
In the case of `CCOC(=O)c1cc(C(=O)c2cc(OC)cc(OC)c2)n2ncc3ccccc3c12`, the growth in the assay on SR leukemia is 4.68% (active); in the assay with RPMI-8226 leukemia it was 33%; in the assay with OVCAR-8 ovarian, 34.4%; with OVCAR-5 ovarian, 55.2%; with OVCAR-4 ovarian it was -18% (active); in the assay with SK-OV-3 ovarian it was 37.6%. For the same compound, the growth is 43.5% with IGROV1 ovarian, -13.5% (active) with OVCAR-3 ovarian, 17.8% with HS 578T breast and 19.1% with NCI/ADR-RES ovarian.
For `COc1ccccc1/C=N\N/C(N)=N\N=C\c1ccccc1OC`, the growth is -23.1% (active) with SR leukemia; 1.89% (active) in the assay on RPMI-8226 leukemia; 27.2% with OVCAR-8 ovarian; 32.3% in the assay with OVCAR-5 ovarian; 42.4% in the assay on OVCAR-4 ovarian; 26.3% in the assay with SK-OV-3 ovarian. Besides, the growth was 12% with IGROV1 ovarian, -13.2% (active) in the assay on OVCAR-3 ovarian, -14.7% (active) in the assay on HS 578T breast and 22.6% in the assay with NCI/ADR-RES ovarian.
For the compound `CC(=O)/C(=C/c1ccc(Br)cc1)C(=O)c1ccccc1`, the growth with SR leukemia is -16.8% (active); in the assay on RPMI-8226 leukemia, -26.3% (active); in the assay with OVCAR-8 ovarian, 63.7%; with OVCAR-5 ovarian, 86.6%; in the assay on OVCAR-4 ovarian it was 81.4%; with SK-OV-3 ovarian it was 120%. In addition, the growth in the assay with IGROV1 ovarian was 74%; in the assay with OVCAR-3 ovarian it was 81.9%; with HS 578T breast it was 90.7%; in the assay with NCI/ADR-RES ovarian, 85.8%.
Consider `Cc1cc(SC#N)cc(C(C)(C)C)c1O`, for which the growth in the assay on SR leukemia was 86%; in the assay with RPMI-8226 leukemia, 96.6%; in the assay with OVCAR-8 ovarian, 99.9%; with OVCAR-5 ovarian it was 88.4%; with OVCAR-4 ovarian, 96.1%; with SK-OV-3 ovarian, 93.1%. Also, the growth is 100% in the assay with IGROV1 ovarian, 95% in the assay with OVCAR-3 ovarian, 110% with HS 578T breast and 104% in the assay on NCI/ADR-RES ovarian.
`CCCCc1oc2ccccc2c1C(=O)c1cc(I)c(OCCN(CC)CC)c(I)c1`: the growth was -51.8% (active) in the assay on SR leukemia; -29.5% (active) in the assay on RPMI-8226 leukemia; -10% (active) with OVCAR-8 ovarian; -36% (active) in the assay with OVCAR-5 ovarian; 10.3% in the assay with OVCAR-4 ovarian; -38.1% (active) with SK-OV-3 ovarian. Further, the growth was 29.5% in the assay on IGROV1 ovarian, 12% with OVCAR-3 ovarian, -19.3% (active) in the assay on HS 578T breast and -20.3% (active) in the assay on NCI/ADR-RES ovarian.
Regarding `CN1CCN(c2cc3c(cc2F)c(=O)c(C(=O)O)cn3-c2ccc(F)cc2)CC1`, the growth with SR leukemia is 96.4%; in the assay with RPMI-8226 leukemia, 101%; in the assay on OVCAR-8 ovarian, 96.8%; with OVCAR-5 ovarian it was 106%; in the assay on OVCAR-4 ovarian it was 102%; in the assay with SK-OV-3 ovarian it was 109%. Also, the growth with IGROV1 ovarian was 103%; with OVCAR-3 ovarian it was 102%; in the assay with HS 578T breast it was 99.6%; with NCI/ADR-RES ovarian, 90.1%.
